CYP2C9 inh: blockers of cytochrome P450 2C9 activity – biochemical, luminescence, ADME assay, primary screen. P11712. CYP2C9 Supersomes, luciferin-H conversion. inhibition, % at 5 µM. 96,000 tested, 20% active. AID 777, 2007;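 active = blocking of liver enzyme CYP2C9 beyond about 50% at 5 µM, limit read from the data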
Target sequence (P11712 whole entry, looked up): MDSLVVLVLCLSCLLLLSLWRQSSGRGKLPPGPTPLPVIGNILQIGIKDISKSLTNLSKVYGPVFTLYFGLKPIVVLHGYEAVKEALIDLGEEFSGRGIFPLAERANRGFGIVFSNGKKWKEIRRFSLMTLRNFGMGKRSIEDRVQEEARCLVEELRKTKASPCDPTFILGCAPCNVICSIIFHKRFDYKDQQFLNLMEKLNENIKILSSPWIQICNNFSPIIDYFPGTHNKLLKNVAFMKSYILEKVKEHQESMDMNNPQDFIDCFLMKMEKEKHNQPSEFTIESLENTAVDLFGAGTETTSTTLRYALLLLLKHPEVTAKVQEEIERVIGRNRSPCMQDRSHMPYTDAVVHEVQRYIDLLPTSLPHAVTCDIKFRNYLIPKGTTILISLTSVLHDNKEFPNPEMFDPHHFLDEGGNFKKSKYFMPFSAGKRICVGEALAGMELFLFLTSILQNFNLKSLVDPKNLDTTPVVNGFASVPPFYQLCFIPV
CYP2C9 activ: human CYP2C9 activators, primary screen, biochemical, luminescence. AID 1024, 2008. Cytochrome P450 2C9 (Homo sapiens), P11712. recombinant CYP2C9, luciferin-H conversion; stronger effect = higher value; factor 1 = untreated enzyme, 0 = blocked. activation factor at 5 µM. 96,000 tested, 1.4% active;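 active = activation factor of 2 or more for CYP2C9 at a 5 µM dose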;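 also: 0 = sulfaphenazole-blocked wells and 1 = vehicle-only wells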
Mac1 fbg inh: inhibitors of CD11b/CD18 adhesion to fibrinogen, primary screen, K562 cells, luminescence; Integrin beta-2 (Homo sapiens) + Integrin alpha-M (Homo sapiens), P05107+P11215; ATPlite luminescence; Mn2+ added to activate the integrin; inhibition, % at 10 µM; 93,000 tested, 0.54% active;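 active = primary inhibition of 50% or more at 10 µM, then 40% or more on retest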
CYP2C19 activ: human CYP2C19 activators, primary screen, biochemical, luminescence. Cytochrome P450 2C19 (Homo sapiens), P33261. recombinant CYP2C19, luciferin-H EGE luminescence; stronger effect = higher value; 0 = fully inhibited enzyme, 1 = untreated enzyme. activation factor at 5 µM. 96,000 tested, under 10 active. AID 1025, 2008;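 active = activation factor of at least 2 at 5 µM in the primary screen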;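 also: 0 = wells with 2.5 mM tranylcypromine and 1 = vehicle-only wells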
CYP2C19 inhib: blockers of cytochrome P450 2C19 activity – biochemical, luminescence, ADME assay, primary screen; CYP2C19 Supersomes, luciferin-H EGE luminescence, 30 min; P33261; 96,000 tested, 21% active; inhibition, % at 5 µM;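 active = CYP2C19 inhibition above a set limit at 5 µM in the primary screen, cut at about 50% in these data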;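 also: plate controls were negative control wells for no effect and 2.5 mM tranylcypromine positive control for full effect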
CD11b adhes enh: enhancers of CD11b/CD18 adhesion to fibrinogen, primary screen, K562 cells, luminescence; activation, % at 10 µM; 93,000 tested, 0.07% active; Integrin beta-2 (Homo sapiens) + Integrin alpha-M (Homo sapiens), P05107+P11215; ATPlite luminescence;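 active = 10 µM primary screen giving 50% or more activity, confirmed by 40% or more on retest at that dose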
* = called active by the depositor; · = not tested or not shown. Compounds with a hit are over-represented: about 28% of the library has one in this group of screens.

SMILES | CYP2C9 inh | CYP2C9 activ | Mac1 fbg inh | CYP2C19 activ | CYP2C19 inhib | CD11b adhes enh
O=C(COc1ccc(Cl)cc1)N(Cc1ccccc1)c1ccccn1 | 55* | 0.5 | · | 0 | 98* | ·
O=C(Nc1ccc(Cl)cc1)C1CCC(=O)N1Cc1ccccc1Cl (stereo unspecified) | 91* | 0.1 | 20 | 0.2 | 79* | -3
Cc1cc(C(=O)Cn2nnc3ccccc3c2=O)c(C)n1-c1c(C)n(C)n(-c2ccccc2)c1=O | 23 | 0.8 | 2 | 1 | 2 | 0
Cc1cccc(NC(=S)NNC(=O)CCn2cc(C)cn2)c1 | 21 | 0.8 | 13 | 0.7 | 29 | 2
NC(=O)C1CCN(C(=S)c2cccs2)CC1 | 3 | 1 | -29 | 0.8 | 23 | 7
CCc1ccc(OCC(=O)NCCOc2ccccc2)cc1 | 50* | 0.5 | 2 | 0.7 | 30 | 3
COc1cc(-c2nnc3n2N=C(c2ccccc2)CS3)cc(OC)c1OC | 68* | 0.3 | -1 | 0.3 | 73* | -3
CCNc1nc(NCC)nc(Oc2ccc(N)cc2)n1 | 3 | 1 | -4 | 1.1 | -12 | -2
O=C(CSCc1ccc(Cl)cc1)Nc1ccc(S(=O)(=O)N2CCCCCC2)cc1 | · | · | 59 | · | · | -4
Clc1ccccc1Cn1nnc2c(N3CCOCC3)nc(C3CC3)nc21 | -12 | 1.1 | · | 1 | -4 | ·
COc1ccc(-n2nc(C(=O)NCc3ccco3)c3c4ccccc4n(C)c3c2=O)cc1Cl | -11 | 1.1 | 4 | 1 | 0 | -1
N=c1c(C(=O)NCc2ccc(F)cc2)cc2c(=O)n3ccccc3nc2n1Cc1cccnc1 | 20 | 0.8 | 1 | 0.9 | 7 | 30
COc1ccc(S(=O)(=O)C(C#N)c2nc3ccccc3nc2N2CCCC(C)C2)cc1 (stereo unspecified) | 93* | 0.1 | · | 0.1 | 86* | ·
CCCOc1ccc(Br)cc1/C=N/O | 26 | 0.7 | 1 | 0.7 | 34 | -2
NNS(=O)(=O)c1ccc(Cc2ncc(C(F)(F)F)cc2Cl)s1 | 30 | 0.7 | -1 | 0.3 | 70* | -2
O=C(COc1cc(Cl)c(Cl)cc1Cl)Nn1cnnc1 | 82* | 0.2 | -11 | 0 | 96* | 0
COc1ccc(OCc2nnnn2-c2ccccc2)cc1 | 21 | 0.8 | -2 | 0.3 | 69* | -3
CC(=O)Oc1ccc2c(c1)c(C(C)=O)c(C)n2C | 6 | 0.9 | -5 | 0.9 | 8 | 0
COc1ccc(C2CC(c3cccs3)=NN2c2nc(-c3ccccc3)cs2)cc1OC (stereo unspecified) | 74* | 0.3 | -29 | 0.1 | 86* | 18
Cc1cc(C)n(CC(O)CN(c2ccccc2)S(=O)(=O)c2ccccc2)n1 (stereo unspecified) | 18 | 0.8 | · | 0.9 | 13 | ·
Cn1c(=O)oc2cc(S(=O)(=O)N3CCC4(CC3)OCCO4)ccc21 | -2 | 1 | 0 | 0.2 | 75* | -4
O=S(=O)(Nc1ccc2c(c1)nc1n2CCN(Cc2ccccc2)C1)c1ccc(Cl)cc1 | 98* | 0 | 13 | 0.1 | 88* | 30
Cc1ccc(NC(=O)C(C)c2ccc(-c3ccccc3)c(F)c2)cc1 (stereo unspecified) | 96* | 0 | 96 | 0.5 | 48 | -8
CCOC(=O)c1ccc(NC(=O)C(=O)NCC2CCCO2)cc1 (stereo unspecified) | 16 | 0.8 | 5 | 0.8 | 18 | 0
CC(=O)c1ccc(N2CCN(C(=S)Nc3ccccc3F)CC2)cc1 | · | · | 0 | · | · | 10
SMILES | CYP2C9 inh | CYP2C9 activ | Mac1 fbg inh | CYP2C19 activ | CYP2C19 inhib | CD11b adhes enh
CC(=NC1CCCCC1)C1=C(O)c2ccccc2C1=O | 86* | 0.1 | 18 | 0.1 | 87* | -5
O=C(OCC(=O)N1CCN(C(=O)COC(=O)c2ccncc2)CC1)c1ccncc1 | -20 | 1.2 | -1 | 1.3 | -25 | 1
O=C(Nc1ccc2ccccc2c1)c1cccnc1 | 8 | 0.9 | -19 | 0.8 | 17 | 0
Cc1ccc(CC(=O)NCc2ccc3c(c2)OCO3)cc1 | 48 | 0.5 | 2 | 0.7 | 34 | 1
Clc1ccccc1-c1ccc(/C=N/n2cnnc2)o1 | 3 | 1 | -7 | 0.4 | 62* | 0
COc1cc(S(=O)(=O)NCCc2ccc3c(c2)OCO3)ccc1-n1cnnn1 | 87* | 0.1 | 14 | 0 | 96* | 4
O=C(Nc1nc2ccccc2s1)C1CC(=O)N(c2ccc(F)cc2)C1 (stereo unspecified) | 32 | 0.7 | 7 | 0.9 | 8 | -1
CCC1Oc2ccc(C)cc2N(CC(=O)NCc2cccc(OC)c2)C1=O (stereo unspecified) | 14 | 0.9 | · | 0.1 | 94* | ·
CC1=C(C(=O)OCC(C)C)C23C(=O)c4ccccc4C2(O1)OC(N)=C3C#N (stereo unspecified) | 68* | 0.3 | 8 | 0.1 | 86* | -2
CN1CCN(c2cc(-c3ccccc3)nc3cc(-c4ccc(F)cc4)nn23)CC1 | 37 | 0.6 | -8 | 0.7 | 34 | 0
COc1ccc(-n2c(=O)c3ccccc3n(CC(=O)NC3CCCC3)c2=O)c(OC)c1 | -6 | 1.1 | 3 | 1.1 | -14 | -4
CCOC(=O)COc1ccc(Br)cc1C1NC(=O)NC(C)=C1C(=O)NCc1ccccc1 (stereo unspecified) | 83* | 0.2 | · | 1 | 0 | ·
CCC(C)n1c(-c2cccs2)nc2nc3ccccc3nc21 (stereo unspecified) | 60* | 0.4 | -14 | 0.8 | 18 | -2
Cn1c(SCc2nc3ccccc3[nH]2)nnc1-c1ccccn1 | 8 | 0.9 | -9 | 0.3 | 69* | 0
COc1cc(C(=O)N2CCN(S(=O)(=O)c3ccc(F)cc3)CC2)cc(OC)c1OC | 15 | 0.8 | 1 | 0.6 | 43 | -2
Cn1ncc(N=Cc2ccccc2)c1C(N)=O | 28 | 0.7 | -14 | 1 | -1 | -2
COC(=O)C(Cc1c[nH]c2ccccc12)NC(=O)CNC(C)=O (stereo unspecified) | -3 | 1 | 6 | 0.9 | 13 | -2
CC(C)(C)S(=O)(=O)c1c(C(=O)O)cccc1C(=O)O | -20 | 1.2 | -6 | 1.2 | -22 | 0
COc1cccc(OC)c1-c1nn2c(-c3cc(-c4ccccc4)n[nH]3)nnc2s1 | 57* | 0.4 | · | 0.4 | 56* | ·
O=C(NCc1ccc(Cl)cc1)c1cnn2ccccc12 | -4 | 1 | 2 | 0.2 | 76* | -14
CCOc1ccccc1-n1c(SCC(N)=O)nnc1-c1ccccc1 | 27 | 0.7 | -10 | 0.6 | 36 | 2

Source: PubChem BioAssay
